# Assay outcomes as filed in PubChem BioAssay.
# Pf Dd2 growth = qHTS Primary assay for Inhibitors of Plasmodium falciparum Dd2 growth in vitro; Potency, µM (doses to about 28.9 µM), for the others: at the highest dose activity, negative = inhibition, most hits filed as inhibitors; actives 4.3% (n = 120,000); P. falciparum Dd2 growth, SYBR Green, 72 h; active = well fitted inhibition curve with a large enough effect;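 also: plate controls were DMSO vehicle for no effect and reference drug for full effect; nearly all actives have a fitted effect of over 65% in size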
#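 Readout: SYBR Green fluorescence, 485 nm excitation, 535 nm emission, after ~16 h lysis at 37C. Before that, Dd2-infected red cells (2.5% hematocrit) grew 72 h with compound, 29 uM top final concentration.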
# Active calls of the source: *; i = inactive; [ ] = dose if it differs, or a comment. This is one part of a sample in which hits are shown more often than they occur. Potency is read from the fitted curve at half-maximal effect.
SMILES,Pf Dd2 growth
COc1ccc(NC(=O)N[C@H]2C[C@@H](C(=O)N[C@H](Cc3c[nH]c4ccccc34)C(N)=O)N(C(=O)C3CC3)C2)cc1,-14%
COCCNC(=O)C[C@@H]1C[C@H]2O[C@H](CNC(=O)NC3CCC3)[C@@H](O)[C@H]2O1,29%[44.1 µM]
Fc1ccc2nc([C@H]3CCN(Cc4ncc[nH]4)C3)[nH]c2c1,i
CCCN(C(=O)CCn1cnc2onc(-c3ccc(F)cc3)c2c1=O)c1ccccc1C,19%
CCC1=C(C(=O)OC)C(c2cccc(C)c2)N2C(CC(=O)Nc3ccc(OC)cc3)=CSC2=N1 (configuration not stated),3.2µM*
COc1ccc(-c2noc([C@@H]3CCCN3C(=O)COc3cccc(C)c3)n2)cc1OC,i
Cc1ncsc1CN1CCc2nn(CC3CC3)c(=O)n2CC1,17%
COc1ccccc1CNS(=O)(=O)c1cc(Br)cc2c1N(C(=O)C1CC1)CC2,1%
O=C(c1ccc(Cn2ccnc2)o1)N1CCCCCC1c1nnc(-c2ccccc2)o1 (configuration not stated),i
O=C(CC1CCN(S(=O)(=O)c2ccc3c(c2)CCCC3)C1)NCc1ccccc1 (configuration not stated),i
O=C(c1ccccc1F)N1CCCC2(CNc3ccccc3[S+](=O)([O-])N2)C1 (configuration not stated),-19%
Cc1ccc(-c2cccc(CN)c2)cc1Cl,11µM*
Oc1ccccc1CN1CCNc2cnc(OCc3cccnc3)cc2C1,i
Cc1cc(C(=O)N2C[C@H](NC(=O)Cn3nnnc3N)[C@@H](C3CC3)C2)c(C)o1,-7%
c1ccc(-c2noc(CCNC3CCC4(CCNCC4)CC3)n2)nc1,-2%
CN(C)c1ccc(-c2nc3cnccn3c2Nc2cccc(C(F)(F)F)c2)cc1,8.9µM*
CCc1ccc(C(=O)N2CCc3[nH]nc(C(=O)NCCCc4ccccc4)c3C2)cc1,i
CC1=C(C(=O)OC(C)C)C(c2ccc([N+](=O)[O-])cc2)N2C(CC(=O)N3CCCC3)=CSC2=N1 (configuration not stated),2.8µM*
CCOc1ccccc1NC(=O)Cn1c(-c2ccc(F)cc2)nc(C)cc1=O,-19%
CC1CCN(C(=O)Cn2cc(SCC(=O)Nc3ccccc3)c3ccccc32)CC1,-21%
CN1CCN(Cc2nc(C3(O)CCN(C(=O)Nc4ccc(F)cc4)CC3)cs2)CC1,3%[44.1 µM]
O=C(NC1CCCCCCC1)C1CCCN(c2cnn(Cc3ccccc3)c(=O)c2)C1 (configuration not stated),-40%
COC(=O)CNC(c1ccccc1)c1cc(Br)ccc1NC(=O)c1ccc(Cl)cc1 (configuration not stated),i
CC1=Nc2cc(C(=O)NC3CCC(C)CC3)ccc2Sc2c(C)ccc(C)c21 (configuration not stated),11µM*
COc1ccc(C(=O)N2CCC(Oc3ccc(-c4noc(-c5ccccc5)n4)cc3)C2)cn1 (configuration not stated),i[5.79 µM]
SMILES,Pf Dd2 growth
COc1ccc(C(=O)c2cn(Cc3ccccc3OC)c3cc4c(cc3c2=O)OCO4)cc1,-3%
COc1ccc(Cn2c(SCc3ccc(C(=O)NCCc4ccccc4)cc3)nc3cccnc32)cc1,13µM*
Cc1ccccc1C(=O)Nc1ccc2nc(Nc3cccc(C(F)(F)F)c3)cc(C)c2c1,-9%
CCOc1ccc(CCNCc2c(C(=O)O)n(Cc3ccc(C)cc3)c3cc(OC)ccc23)cc1,11µM*
O=C(Cn1c(=O)oc2cc(Cl)ccc21)NC1CCc2n[nH]c(=O)n2CC1 (configuration not stated),23%
O=C(C1CCCN(c2cnn(Cc3ccccc3)c(=O)c2)C1)N1CCCC1 (configuration not stated),i
CCc1nc2c(c(-c3ccc(Cl)cc3)n1)CCN(Cc1ccc(C(F)(F)F)cc1)CC2,i
O=C(c1cccc(-n2cnnc2)c1)N1CCOC(c2ccc(F)cc2)C1 (configuration not stated),-4%
COc1ccc(C(=O)N2C[C@@H]3C[C@H](C2)c2ccc(NS(=O)(=O)c4ccc(NC(C)=O)cc4)c(=O)n2C3)cc1,-16%
CC(C)Cc1cnc(-c2ccccc2)[nH]1,16µM*
Cn1ncc(N2CCCC(CC(=O)NCc3ccccc3F)C2)cc1=O (configuration not stated),9%
C=CCNc1nc(C)nc2c1CCN(C(=O)CNS(C)(=O)=O)CC2,-11%
CC(C)=CCn1c(-c2ccccc2Cl)cn2cc(C(=O)NCCCO)nc2c1=O,7.9µM*
COc1ccc(C(=O)Nc2ccc3c(c2)CN(Cc2cc(F)cc(F)c2)C(=O)C(C)O3)cc1 (configuration not stated),-14%
CCN1c2cc(C(=O)Nc3cccc(OC)c3)ccc2C(=O)N2CCCCCC21 (configuration not stated),i
CCCCc1nn(CC(=O)NCc2c(C)noc2C)c(=O)n1-c1ccccc1,-13%
CC(=O)N1CC[C@H](c2nnc(-c3cccnc3)o2)C1,12%[44.1 µM]
CCOC(=O)c1c(C)oc2nc(C)nc(NCC3CCN(Cc4cc(C)ccc4C)CC3)c12,-3%
CCOC(=O)c1c(NC(=O)COc2ccccc2)sc(C(C)=O)c1C,15%
Cc1cc2cc(-c3c(C)noc3C)nc(N3CCCC3)c2o1,-12%[44.1 µM]
O=c1c2c(n(Cc3ccccc3)n1-c1ccccc1)CN(Cc1ccc3[nH]ccc3c1)CC2,3.2µM*
Cc1ccc(NC(=O)Cn2nc(Cc3ccncc3)c3ccccc3c2=O)c(Cl)c1,6%
C=Cc1ccc(CSc2nc(-c3ccc(Cl)cc3)nc3c2Cc2c(CO)cnc(C)c2O3)cc1,11µM*
Cc1cnc(C(=O)N2C[C@@H](Oc3cccnc3)C[C@H]2C(=O)NC2CC2)cn1,24%
O=C(NCc1cc(F)cc(F)c1)c1nnn2c1COC(c1ccc(Br)cc1)C2 (configuration not stated),i
SMILES,Pf Dd2 growth
Cc1ccc(CN2CCCC(c3nc(C(C)C)no3)CCNC(=O)CC2)o1 (configuration not stated),-1%
Cn1c(CN2CCN(c3cnccn3)CC2)nnc1C1CC(N)C1 (configuration not stated),-4%
Cn1cc(-c2ccc(F)c(Cl)c2)c2nc(CO)cn2c1=O,-1%[44.1 µM]
CCc1ccc(C(=O)c2cnc3ccc(C)cc3c2S(=O)(=O)c2ccc(OC)cc2)cc1,11µM*
CCOC(=O)c1ccccc1NC(=O)N(C(C)C)C1CCN(C(C)=O)CC1,-8%
CCOC(=O)c1ccc(NC(=O)c2ccc3c(c2)N(CC)C2CCCCN2C3=O)cc1 (configuration not stated),-8%
COCCN1C(=O)c2ccccc2C(C(=O)NCCCOC(C)C)C12CCCCC2 (configuration not stated),-7%
Cc1nc([C@H]2CCN(Cc3cccnc3)C[C@H]2NC(=O)C2CC2)n[nH]1,30%
CCC(Cc1ccccc1)NC(=O)Cn1ncc2c3ccccc3n(Cc3ccc(F)cc3)c2c1=O (configuration not stated),-5%
CC(=O)N1CC[C@H](c2nc3ccc(F)cc3[nH]2)C1,-6%[44.1 µM]
CN1C[C@@H](NS(=O)(=O)c2ccccc2)C[C@H]1c1nc(-c2cnccn2)no1,15%[44.1 µM]
CCCCN1C(=O)c2ccccc2C(C(=O)Nc2nc(C)cs2)C12CCCC2 (configuration not stated),5µM*
CC(C(=O)N1CCC(c2n[nH]c(=O)n2-c2ccccc2)CC1)c1ccccc1 (configuration not stated),-2%
O=C1[C@@H]2C[C@@H](O)CN2C2(CN(Cc3cccnc3)C2)C(=O)N1Cc1cccc(Cl)c1,i
Cc1cc(C)n(-c2ccc(F)cc2CN2CCC3(CC2)COC(=O)O3)n1,-5%
CC(C)c1nc2c(NC(=O)Nc3cccc(Cl)c3)cccn2n1,-18%
COc1ccc(CC(=O)N2CCC(c3n[nH]c(=O)n3-c3ccc(C)cc3)CC2)cc1,-12%
Cc1ccc(-n2c(C3CCN(C(=O)Cc4ccc(F)cc4)CC3)n[nH]c2=O)cc1,-11%
